# Measured values published in the supplement of paper PMC6555819.
# How the values were obtained:
# Assay in all cases: PBM binding z-score (relative to random genomic background probes); higher = stronger binding; sequences stand for … in GC…GCGATTGACAGCGTAGAATGAAGG
# [1] = system: RARg:RXRa (NR concentration 270 nM, RXRa partner concentration 90 nM)
# In short: (§1)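 Regression normalization was applied to scanned fluorescence from custom Agilent 4×180K protein-binding microarrays. Before scanning, arrays were incubated 1 h with ligand-free nuclear receptor dimers, and binding was detected with antibodies against each partner (one per run). Binding z-scores use the random background probes as reference.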
# [2] = system: RARg homodimer (NR concentration 270 nM)
# In short: as §1
# [3] = system: RXRa DBDmut IVT, anti-RXR (DBD mutation: RXRa K156A/R161A, NR concentration 90 nM)
# In short: as §1
# [4] = system: RXRa homodimer (NR concentration 180 nM)
# In short: as §1
# [5] = system: THRa:RXRa (NR concentration 90 nM, RXRa partner concentration 90 nM)
# In short: as §1
# [6] = system: THRa homodimer (NR concentration 90 nM)
# In short: as §1
# [7] = system: VDR homodimer (NR concentration 270 nM)
# In short: as §1
Sequence,PBM binding z-score [1],PBM binding z-score [2],PBM binding z-score [3],PBM binding z-score [4],PBM binding z-score [5],PBM binding z-score [6],PBM binding z-score [7]
TAGCCTAGGTCATTCAGGGGCCAGCATAGAAAGC,6.31,4.44,1.98,2.92,3.55,0.61,1.44
CGAACGAGGTCATGAGTTGATAGCAAATGCCGAT,6.18,6.02,4.6,6.87,4.26,3.07,4.41
TAGCCTAAGTCATGCGGGCCAGTATAGTGTCGGC,-0.283,-0.412,-0.949,-0.136,-0.34,-0.848,-1.04
GGAACGAGGGCAAAGTTCATAGCATCTGTCGACG,5.71,3.92,3.54,6.27,3.03,0.017,4.43
CCTTACGGGTCACTCCAGGTTATATCATCGGAGT,4.35,4.43,1.46,4.17,5.19,0.814,1.49
CCTACTGGTCCAAGGTCATTGATCAGTCAAAGCA,3.84,3.4,2,3.96,3.59,3.48,3.1
CAAACTAGGTCACAAAAGGTCAAAGTCGAATGAC,7.42,8.02,2.52,7.78,4.76,2.22,3.98
CCTAGTTGGTCAAGGTCACACCCGCTATAGGTAC,4.26,4.56,1.78,4.2,3.94,4.24,3.57
AGAATGAGGTCATACGTAGATCAGGGAAGAAAGT,6.31,5.97,4.7,6.67,4.18,3.25,4.56
TCTATTAGTTGATTAGGGCAACCGAAACAGCGGA,0.66,0.733,1.18,0.678,0.697,0.563,0.736
AATACAGGGTAACTAGGCCAGAGTAGGTACGAAT,0.64,0.567,-0.0804,0.664,0.631,-0.0802,0.108
CAGCATAGGTCAGGGCCAGTATAGGAGGAACGTT,3.97,4.39,0.209,3.33,1.65,-0.231,-0.0525
CGTCCAAGGTCTAGGTCAGTGAAAGAGACTCGAA,1.6,2.4,0.323,0.486,1.86,0.936,0.00097
TGTATGAGGTTAAAGATCAGGGAACGTGGCGTCG,2.79,1.99,1.22,4.35,2.84,1.01,1.19
CGTCCAAGGTCAAGGTCAATGAAAGAGACTCGAA,7,7.87,3.91,6.52,4.35,3.41,3.28
TCGAGTAGGTCACGGGGGCATTCAGGGATGAAGA,6.77,6.69,2.23,6.31,4.48,1.6,3.74
GCTGCTAGGTCAACTGATGGTCAACTAAAGCTCG,5.53,5.66,1.57,2.94,2.91,1.01,0.0813
ATATGTAGGTTAGGGGTCATTCAGGTTGGTTCGC,5.63,4.38,2.85,7.75,3.99,2.88,6.78
TATCAAAGTTCAAAGGTAACGTAAGTATCCACAC,6.25,6.03,4.5,7.49,3.56,0.168,4.2
CCTTACGGGTCACGAGGTTGTAGCACGACGAGCG,5.67,5.42,2.05,6.5,3.19,0.351,1.99

Sequence,PBM binding z-score [1],PBM binding z-score [2],PBM binding z-score [3],PBM binding z-score [4],PBM binding z-score [5],PBM binding z-score [6],PBM binding z-score [7]
AGTCAAAGTTCAGGACGACGTAACGTAAAGCACG,3.78,4.45,2.93,2.66,2.02,0.216,2.05
CGTCCAAGGTCATAGAGGTCAGTGAATGCCGAGT,7.06,7.75,4.4,7.55,4.38,3.51,7.8
ATATGTAGTTTATCGGGTCATTCAGTTTGCGCAT,2.41,1.85,2.32,2.61,3.42,3.09,4.13
CGTCCAAGGTCAATGCTAGATCAGTGAAAGCATT,5.61,5.86,3.56,4.83,3.51,1.97,2.34
TACCCTAGGTCATGGGCCAGTATACCACGCGAAC,4.53,4.92,0.55,4,3.26,2.22,1.35
CGTCAAAGTTCAAGGTCACGTAACAGAAAGCAGC,7.15,8.05,4.52,7.07,4.54,4.62,5.21
AGAATGAGGTTAAGTTCAGGGAAACAGAATACAT,3.41,2.98,2.38,3.6,3.34,1.48,3.44
TCTTGTAGATCAATAGAAGTTAAGAAAGTGCGCT,0.119,0.155,1.24,0.537,0.00398,-0.786,0.102
CCTACTCGGCCAAAAAGGTCATTGATGCCGATAA,4.7,4.45,1.13,4.82,3.33,1.22,2.91
ACTAGTTGGTCAGCTGAGGTCACACCCAATTCGG,3.85,3.86,1.34,3.47,5,4.84,2.67
TAGCCTAGGTCATGCGGCCCAGTATAGTGTCGGC,3.79,4.07,0.176,2.87,2.89,0.868,0.276
TAGCCTAGGTCGTTCAGGGGCCAGTATAGAAAGC,3.43,1.27,0.406,0.583,2.04,-0.169,0.675
CAAACTAGGTCACAGTGGTCAAAGTCCGTGCGTA,4.19,5.18,1.51,3.32,3.17,1.43,1.23
ATCGAAAGGTCGAAGGTGCGTATACCCACCCGAA,3.93,3.91,1.37,4.23,1.66,-0.362,0.858
TATAAAGGGTCAAAGGCCAGAGTACGAATGTCGA,6.39,6.63,3.06,7.08,3.11,-0.348,2.46
CGTCCAAGGTTAAGGTCAGTGAAAGAGACTCGAA,4.2,4.7,1.71,3.45,3.83,3.83,1.79
CCGAGTAGGTTACTAGGGGGCATTCAGTGCGAAT,2.46,2.1,1.4,1.72,3.57,0.676,3.59
CGCACTAGGTCATCCAGGACAGTGAATACATTGA,3.99,4.51,2.26,2.76,3.73,2.4,1.76
CGAACTAGGTCGTCCAGGACAGTGAATACATTGA,0.869,1.08,1.02,0.72,2.27,0.874,0.591
CCTACTGGGCCACTAAAGGTCATTGATTCAGTGA,4.48,4.5,0.757,4.87,3.61,0.905,2.62

Sequence,PBM binding z-score [1],PBM binding z-score [2],PBM binding z-score [3],PBM binding z-score [4],PBM binding z-score [5],PBM binding z-score [6],PBM binding z-score [7]
AGTCAAAGTTCATCTAGGTCACGTAAGATATGCT,6.63,7.35,4.81,5.75,4.62,2.83,7.84
CATACAGGGTCGGCTAGGCCAGAGTAGGGACGGC,0.866,1.16,-0.309,0.983,0.966,-0.41,0.745
CCTAGTTGTTCAGGAGGTCACACACCGGATATGA,4.48,4.35,1.15,4.73,3.62,2.81,3.5
ATCAAAAGGTCGAGGTGAGTATAGAGAAAGGGAA,4.7,4.98,1.28,4.83,3.11,1.26,1.18
ATATGTAGGTTAAGCGTCATTCAGGTTGGTTCGC,0.863,0.763,0.559,1.15,0.543,0.263,0.378
CCTCGGAGGACAACAGGAGGTCATAGCTGCCAGA,3.93,3.78,1.1,3.09,3.58,1.5,2.44
TAGCCTAGGTCATGCGGGACAGTATAGTGTCGGC,3.95,4.49,0.879,3.05,3.04,0.939,1.16
ATCGAAAGGTCGAAGGTGAGCATACCCACCCGAA,4.35,3.86,0.654,5.22,2.36,0.23,0.602
CGAACTAGGTCAAAGGACATTGAAAGGCGACGTA,4.1,4.34,1.63,3.33,2.82,0.495,0.442
CGAACAAGGTCATCCAGGACAGTGAATACATTGA,6.28,6.49,4.2,6.46,4.53,3.3,4.92
TCGCCTAGGTCATGGGCCAGTATACCACGCGAAC,4.24,4.78,1.21,3.7,3.15,1.58,0.535
TATACAAGGTCAAAGGCCAGAGTACGAATGTCGA,6.25,6.16,2.92,6.51,3.86,2.1,2.78
CGAACTAGGTCAAGGCCAGTGAATCTCCGCACGC,3.79,4.63,1.47,2.73,3.12,0.958,0.111
CGAACTAGGTCATCCAGGACCGTGAATACATTGA,3.95,4.72,2.15,2.82,3.12,0.969,0.996
CGTCAAAGTTCAACTGAGGTAACGTAAAGCACGC,6.11,6.84,4.76,5.4,5.27,1.89,4.07
CGAACTAGGTCACCCAGGACAGTGAATACATTGA,4.24,5.04,2.03,3.13,3.66,2.18,1.89
ATATGTAGGTTACATCCGGGTCATCCAGGCTATG,3.98,2.1,0.681,2.89,3.89,2.64,2.44
AGAATGAGGTCATTAAGATCAGGGAATTGCGGTC,5.83,5.03,4.81,6.72,4.38,3.69,4.67
AACGAAAGGTCGAAGGTGAGTATACCCACCCGAA,4.5,3.96,1.05,5.29,2.16,-0.462,0.527
TAGCCTAGGTCATTCAGGGGCCACTATAGAAAGC,6.46,4.76,1.94,3.21,3.89,1.05,1.92
